Tests used:
Experiment in all cases: log2 ratio of Biotin-Ahx-Ub-VS probe labelling (fragment/DMSO); higher = less target engagement (more negative = stronger competition), active = hit call of the paper (q ≤ 0.05, log2 ratio ≤ -1)
Settings in all cases: compound concentration: 200 uM; treatment time: 3 h
OTUD6B = target: T1, OTUD6B (UniProt Q8N6M0)
T1 sequence (whole entry): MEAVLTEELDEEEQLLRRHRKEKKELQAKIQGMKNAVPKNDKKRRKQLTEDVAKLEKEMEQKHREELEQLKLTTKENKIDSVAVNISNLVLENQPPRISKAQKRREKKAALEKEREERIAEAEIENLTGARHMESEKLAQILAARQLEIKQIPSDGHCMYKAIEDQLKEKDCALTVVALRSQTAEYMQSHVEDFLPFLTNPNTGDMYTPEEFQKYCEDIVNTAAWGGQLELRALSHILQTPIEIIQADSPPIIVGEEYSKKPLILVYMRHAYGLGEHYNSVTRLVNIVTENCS
Method in brief: (§1)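 Labelling with Biotin-Ahx-Ub-VS (0.5 µM final, 1 h) followed a 3 h triplicate treatment of HEK293T lysate (495 µg per sample, Tris/CHAPS/IGEPAL buffer with protease inhibitors) with fragment at 200 µM or vehicle. Labelled DUBs were NeutrAvidin-enriched, digested with LysC and trypsin, and run by diaPASEF LC-MS/MS. The values, average log2 fragment/vehicle ratios by unpaired t-test, come from global-median-normalised Spectronaut label-free quantities. Proteins with ≥2 unique peptides were used.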

OTUD7B = target: T2, OTUD7B (UniProt Q6GQQ9)
T2 sequence (whole entry): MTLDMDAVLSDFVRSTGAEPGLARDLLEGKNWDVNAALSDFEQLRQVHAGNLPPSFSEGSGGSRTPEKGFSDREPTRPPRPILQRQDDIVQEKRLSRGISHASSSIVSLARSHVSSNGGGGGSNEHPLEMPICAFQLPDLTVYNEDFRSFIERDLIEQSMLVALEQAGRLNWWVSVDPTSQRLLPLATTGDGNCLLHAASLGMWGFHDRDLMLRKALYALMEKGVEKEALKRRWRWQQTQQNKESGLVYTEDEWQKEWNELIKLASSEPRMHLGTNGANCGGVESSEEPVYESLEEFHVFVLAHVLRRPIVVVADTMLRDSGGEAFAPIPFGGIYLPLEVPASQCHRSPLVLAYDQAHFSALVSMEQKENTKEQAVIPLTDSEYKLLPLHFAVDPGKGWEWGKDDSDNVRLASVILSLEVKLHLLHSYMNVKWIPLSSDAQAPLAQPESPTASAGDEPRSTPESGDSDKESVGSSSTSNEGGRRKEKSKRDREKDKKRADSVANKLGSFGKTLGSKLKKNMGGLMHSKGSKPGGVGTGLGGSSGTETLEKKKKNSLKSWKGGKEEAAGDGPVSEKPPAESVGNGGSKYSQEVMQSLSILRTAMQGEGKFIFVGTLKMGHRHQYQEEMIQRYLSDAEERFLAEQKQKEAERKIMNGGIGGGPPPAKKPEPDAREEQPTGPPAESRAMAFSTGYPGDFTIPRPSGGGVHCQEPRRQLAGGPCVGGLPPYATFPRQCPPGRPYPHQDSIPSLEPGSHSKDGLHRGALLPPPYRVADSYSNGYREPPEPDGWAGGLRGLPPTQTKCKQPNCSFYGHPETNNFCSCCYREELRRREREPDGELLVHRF
Method in brief: as §1

PRPF8 = PRPF8 (UniProt Q6P2Q9)
Method in brief: as §1

PSMD7 = target: T3, PSMD7 (UniProt P51665)
T3 sequence (whole entry): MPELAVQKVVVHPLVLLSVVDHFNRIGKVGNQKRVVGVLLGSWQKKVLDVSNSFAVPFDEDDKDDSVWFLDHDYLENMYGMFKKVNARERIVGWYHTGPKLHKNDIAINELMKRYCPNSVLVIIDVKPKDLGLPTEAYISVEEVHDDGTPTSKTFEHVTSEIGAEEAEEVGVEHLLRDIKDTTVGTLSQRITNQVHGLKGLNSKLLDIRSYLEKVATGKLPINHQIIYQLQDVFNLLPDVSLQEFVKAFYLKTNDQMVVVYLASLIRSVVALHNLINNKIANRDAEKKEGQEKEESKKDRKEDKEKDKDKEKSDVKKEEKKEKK
Method in brief: as §1

UCHL1 = UCHL1 (UniProt P09936)
Chain of UCHL1 (P09936 whole entry, looked up): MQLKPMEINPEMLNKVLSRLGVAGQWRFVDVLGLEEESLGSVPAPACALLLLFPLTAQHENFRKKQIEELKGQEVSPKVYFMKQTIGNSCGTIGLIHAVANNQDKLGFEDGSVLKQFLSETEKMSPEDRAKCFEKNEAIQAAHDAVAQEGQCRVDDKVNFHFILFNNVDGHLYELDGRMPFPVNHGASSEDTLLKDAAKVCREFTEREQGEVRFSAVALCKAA
Method in brief: as §1

UCHL3 = target: T4, UCHL3 (UniProt P15374)
T4 sequence (whole entry): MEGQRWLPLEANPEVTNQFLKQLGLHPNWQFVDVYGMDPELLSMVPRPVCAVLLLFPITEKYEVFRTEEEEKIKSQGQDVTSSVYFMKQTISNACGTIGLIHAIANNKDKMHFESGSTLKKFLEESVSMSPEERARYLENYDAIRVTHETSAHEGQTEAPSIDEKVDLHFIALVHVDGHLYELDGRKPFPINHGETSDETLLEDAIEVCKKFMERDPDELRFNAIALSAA
Method in brief: as §1

UCHL5 = target: T5, UCHL5 (UniProt Q9Y5K5)
T5 sequence (whole entry): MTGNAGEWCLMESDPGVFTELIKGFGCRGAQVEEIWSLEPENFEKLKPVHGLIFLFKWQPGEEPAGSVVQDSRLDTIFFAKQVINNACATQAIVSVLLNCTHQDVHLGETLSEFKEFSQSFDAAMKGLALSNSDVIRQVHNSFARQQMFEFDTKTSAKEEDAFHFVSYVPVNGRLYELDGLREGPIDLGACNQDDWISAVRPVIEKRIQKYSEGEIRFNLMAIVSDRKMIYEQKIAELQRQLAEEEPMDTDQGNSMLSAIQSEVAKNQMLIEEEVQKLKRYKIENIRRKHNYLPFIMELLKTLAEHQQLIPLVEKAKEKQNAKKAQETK
Method in brief: as §1

USP10 = USP10 (UniProt Q14694)
Chain of USP10 (Q14694 whole entry): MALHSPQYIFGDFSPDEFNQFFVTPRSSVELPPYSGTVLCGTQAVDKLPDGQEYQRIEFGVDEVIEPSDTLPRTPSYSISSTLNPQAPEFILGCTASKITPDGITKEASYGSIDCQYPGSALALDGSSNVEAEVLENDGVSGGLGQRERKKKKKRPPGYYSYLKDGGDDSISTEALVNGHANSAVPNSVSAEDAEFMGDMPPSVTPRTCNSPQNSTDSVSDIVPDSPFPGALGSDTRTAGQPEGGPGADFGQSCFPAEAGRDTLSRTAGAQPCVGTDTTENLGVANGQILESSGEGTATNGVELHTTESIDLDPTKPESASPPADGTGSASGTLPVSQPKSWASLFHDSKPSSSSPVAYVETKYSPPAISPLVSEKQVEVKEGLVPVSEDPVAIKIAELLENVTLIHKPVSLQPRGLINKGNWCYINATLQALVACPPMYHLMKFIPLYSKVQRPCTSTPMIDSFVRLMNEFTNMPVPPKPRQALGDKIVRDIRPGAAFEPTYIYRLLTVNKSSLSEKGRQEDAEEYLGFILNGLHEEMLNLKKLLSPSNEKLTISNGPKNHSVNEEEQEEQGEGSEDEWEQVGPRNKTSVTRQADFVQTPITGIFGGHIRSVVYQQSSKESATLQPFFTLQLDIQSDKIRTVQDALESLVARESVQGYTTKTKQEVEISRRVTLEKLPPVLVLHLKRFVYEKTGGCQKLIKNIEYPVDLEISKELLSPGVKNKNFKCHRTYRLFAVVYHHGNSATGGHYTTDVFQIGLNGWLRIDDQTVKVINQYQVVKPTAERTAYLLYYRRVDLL
Method in brief: as §1

USP15 = target: T6, USP15 (UniProt Q9Y4E8)
T6 sequence (whole entry): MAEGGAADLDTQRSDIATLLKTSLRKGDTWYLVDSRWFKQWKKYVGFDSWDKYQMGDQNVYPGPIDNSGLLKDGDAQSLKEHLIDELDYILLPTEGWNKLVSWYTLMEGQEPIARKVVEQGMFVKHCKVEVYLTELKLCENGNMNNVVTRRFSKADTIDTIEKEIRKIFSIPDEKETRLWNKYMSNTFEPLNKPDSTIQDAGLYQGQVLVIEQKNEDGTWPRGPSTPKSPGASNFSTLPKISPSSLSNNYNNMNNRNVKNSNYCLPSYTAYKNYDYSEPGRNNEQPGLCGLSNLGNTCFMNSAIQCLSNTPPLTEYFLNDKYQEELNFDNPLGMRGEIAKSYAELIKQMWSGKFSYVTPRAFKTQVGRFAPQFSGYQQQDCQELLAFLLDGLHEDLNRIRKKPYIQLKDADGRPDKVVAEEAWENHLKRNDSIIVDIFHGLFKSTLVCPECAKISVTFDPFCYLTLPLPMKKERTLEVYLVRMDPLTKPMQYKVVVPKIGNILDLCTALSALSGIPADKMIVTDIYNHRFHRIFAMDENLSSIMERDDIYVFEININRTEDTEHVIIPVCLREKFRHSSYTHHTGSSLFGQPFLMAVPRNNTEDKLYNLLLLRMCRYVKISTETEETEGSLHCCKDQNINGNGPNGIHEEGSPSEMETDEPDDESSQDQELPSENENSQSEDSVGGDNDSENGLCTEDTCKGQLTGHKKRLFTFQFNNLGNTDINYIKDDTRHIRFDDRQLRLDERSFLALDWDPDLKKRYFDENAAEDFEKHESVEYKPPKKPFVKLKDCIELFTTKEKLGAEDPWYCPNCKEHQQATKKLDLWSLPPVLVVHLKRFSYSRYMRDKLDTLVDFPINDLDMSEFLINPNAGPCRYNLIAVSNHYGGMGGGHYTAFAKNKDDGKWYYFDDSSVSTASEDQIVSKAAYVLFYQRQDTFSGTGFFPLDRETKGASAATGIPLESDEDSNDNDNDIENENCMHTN
Method in brief: as §1

USP16 = USP16 (UniProt Q9Y5T5)
Chain of USP16 (Q9Y5T5 whole entry, looked up): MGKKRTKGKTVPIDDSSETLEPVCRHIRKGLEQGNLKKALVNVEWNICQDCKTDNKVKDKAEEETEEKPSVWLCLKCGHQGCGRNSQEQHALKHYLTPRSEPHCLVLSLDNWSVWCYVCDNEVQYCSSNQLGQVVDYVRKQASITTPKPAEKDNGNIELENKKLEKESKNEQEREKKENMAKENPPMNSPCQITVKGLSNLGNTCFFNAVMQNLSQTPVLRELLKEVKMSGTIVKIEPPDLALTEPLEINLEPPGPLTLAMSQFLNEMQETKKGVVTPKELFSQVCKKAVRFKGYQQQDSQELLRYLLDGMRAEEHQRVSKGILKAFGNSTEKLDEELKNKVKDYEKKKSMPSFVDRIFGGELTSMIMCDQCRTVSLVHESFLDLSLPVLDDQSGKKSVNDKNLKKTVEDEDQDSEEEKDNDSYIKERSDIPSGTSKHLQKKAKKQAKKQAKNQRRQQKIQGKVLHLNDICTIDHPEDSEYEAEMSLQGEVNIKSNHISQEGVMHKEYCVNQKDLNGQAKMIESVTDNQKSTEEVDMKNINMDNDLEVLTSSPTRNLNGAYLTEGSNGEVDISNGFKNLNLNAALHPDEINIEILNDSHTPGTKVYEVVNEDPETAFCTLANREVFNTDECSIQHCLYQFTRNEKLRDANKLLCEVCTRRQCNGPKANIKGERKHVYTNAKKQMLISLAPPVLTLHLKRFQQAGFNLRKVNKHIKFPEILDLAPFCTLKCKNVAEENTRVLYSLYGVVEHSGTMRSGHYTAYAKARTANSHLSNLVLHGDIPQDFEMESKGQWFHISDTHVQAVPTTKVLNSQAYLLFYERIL
Method in brief: as §1

Measured: log2 ratio of Biotin-Ahx-Ub-VS probe labelling

CCN(C(=O)CCl)C1CCS(=O)(=O)C1 (stereo not given)
active: UCHL1 -1.26
inactive: OTUD6B -0.144 | OTUD7B -0.284 | PRPF8 -0.167 | PSMD7 -0.00588 | UCHL3 0.365 | UCHL5 -0.0522 | USP10 -0.169 | USP15 -0.218 | USP16 -0.707
